Results reported in publication PMC4336329 (PLoS ONE, 2015).
The whole screen tested about 310,000 compounds, of which about 2,200 (0.71%) showed an effect of 50% or more. Effects have a minus sign here. This excerpt belongs to a sample that is enriched for strong results.

Target: human ether-à-go-go-related gene (hERG) potassium channel (human, UniProt Q12809)
Assay: primary screen, population patch clamp on CHO cells stably expressing hERG; higher = less effect of the substance

Chain of human ether-à-go-go-related gene (hERG) potassium channel (Q12809 whole entry, looked up): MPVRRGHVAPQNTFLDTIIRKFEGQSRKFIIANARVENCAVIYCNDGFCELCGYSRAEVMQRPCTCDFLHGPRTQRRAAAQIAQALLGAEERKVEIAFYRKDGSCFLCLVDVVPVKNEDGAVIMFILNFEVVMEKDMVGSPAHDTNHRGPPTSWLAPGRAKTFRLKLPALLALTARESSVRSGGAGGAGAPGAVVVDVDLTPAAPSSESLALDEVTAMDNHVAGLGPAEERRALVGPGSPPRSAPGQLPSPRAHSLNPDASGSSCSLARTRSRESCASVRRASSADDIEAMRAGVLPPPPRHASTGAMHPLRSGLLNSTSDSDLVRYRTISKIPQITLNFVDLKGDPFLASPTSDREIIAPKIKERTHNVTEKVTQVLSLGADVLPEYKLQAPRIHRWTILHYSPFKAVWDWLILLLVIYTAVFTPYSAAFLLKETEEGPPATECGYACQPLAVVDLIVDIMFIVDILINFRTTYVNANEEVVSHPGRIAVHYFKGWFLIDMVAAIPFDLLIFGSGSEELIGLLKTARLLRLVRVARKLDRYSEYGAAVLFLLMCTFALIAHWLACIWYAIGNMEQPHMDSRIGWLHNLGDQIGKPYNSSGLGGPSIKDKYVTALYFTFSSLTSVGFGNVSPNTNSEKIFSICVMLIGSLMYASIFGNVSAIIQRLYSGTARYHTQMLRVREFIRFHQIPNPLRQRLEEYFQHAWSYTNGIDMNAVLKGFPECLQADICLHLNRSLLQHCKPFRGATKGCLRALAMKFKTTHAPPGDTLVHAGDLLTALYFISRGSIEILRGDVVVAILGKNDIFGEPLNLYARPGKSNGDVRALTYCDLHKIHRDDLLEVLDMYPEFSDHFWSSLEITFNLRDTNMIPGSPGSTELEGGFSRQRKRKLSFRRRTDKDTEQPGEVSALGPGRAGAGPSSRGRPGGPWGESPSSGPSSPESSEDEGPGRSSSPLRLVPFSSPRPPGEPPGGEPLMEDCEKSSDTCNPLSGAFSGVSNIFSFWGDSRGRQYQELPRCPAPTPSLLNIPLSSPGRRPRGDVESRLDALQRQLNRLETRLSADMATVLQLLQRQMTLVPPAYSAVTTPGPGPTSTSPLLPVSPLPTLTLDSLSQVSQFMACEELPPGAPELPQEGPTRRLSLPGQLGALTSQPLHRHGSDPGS

SMILES	hERG current change (%, negative = inhibition) at 1uM [%]
Cc1nc2ccccc2c2oc(C(=O)N3CCN(C(=O)c4ccco4)CC3)cc12	-23.2
COc1cc(C(C)=O)ccc1OCCCN1CCC(Cc2ccccc2)CC1.O=C(O)C(=O)O	-82.8
CC1C(=O)N2CCCc3cc(NC(=O)C(=O)NCc4ccccn4)cc1c32 (centres unmarked)	8.33
O=C(COC(=O)CN1C(=O)c2ccccc2C1=O)Nc1cccc(F)c1	5.95
O=C(c1ccc(Cl)cc1)C1CCCN(Cc2ccc3ncccc3c2)C1 (centres unmarked)	-2.91
Cc1cc(C(=O)N2CCN(c3ccc([N+](=O)[O-])cc3)CC2)co1	-64.7
CC(C)(C)c1ccc(OCCCC(=O)N2CCOCC2)cc1	-2.13
COc1ccc(N2C(=O)C3CCCN3C2c2ccc(F)cc2)cc1Cl (centres unmarked)	8.28
Cc1ccc2c(Cn3ccnc3)cc(=O)oc2c1C	15.6
CCCc1cc(=O)oc2cc(C)cc(OCC(=O)NCCCn3ccnc3)c12	-66.7
OCCC1CN(Cc2cc3ccccc3o2)CCN1Cc1ccc(F)cc1 (centres unmarked)	15.2
CCCCN1CNC(=S)N(c2cc(C)ccc2C)C1	7.21
Cc1cccc(NCc2nc3ccccc3n2Cc2ccccc2)c1	12
NC(=O)CCCn1c(C(=O)c2ccc(Cl)cc2)c2ccc([N+](=O)[O-])cc2[n+]1[O-]	-58.2
OCC1(CCc2ccccc2)CCN(Cc2ccccc2Cl)CC1	-54.6
O=C(N=C1SC2CS(=O)(=O)CC2N1CCc1ccccc1)C1CC1 (centres unmarked)	9.32
Cc1ccc(C(=O)N2NC(c3ccc(F)cc3)C3C(=O)N(c4ccc(C)c(C)c4)C(=O)C32)cc1 (centres unmarked)	10.6
CCOC(=O)C1(CCc2ccccc2)CCN(C2Cc3ccccc3C2)CC1	-18.7
O=C(c1ccc2c(c1)OCO2)C1CCCN(Cc2c(F)cccc2Cl)C1 (centres unmarked)	0.9
Cc1cccc(C)c1NC(=O)NC1(C(=O)NCc2ccncc2)CCCCC1	12.6
Cc1ccc2[nH]c(=O)c(-c3nc4ccccn4c3NCc3ccco3)cc2c1	-4.3
c1ccc(-c2nn3nnnc3c3ccccc23)cc1	-82.9
O=[N+]([O-])c1ccc(N(CC(O)CN2CCCCC2)S(=O)(=O)c2ccccc2)cc1 (centres unmarked)	-79.5
CN(C)c1ccc(/C=N/NC(=O)c2ccc3c(c2)OCO3)cc1	1.12

SMILES	hERG current change (%, negative = inhibition) at 1uM [%]
Cc1ccc(NC(=O)CCC(=O)c2ccc(Br)cc2)cc1	10.9
Cc1ccc(-n2c(=O)cc(N3CC(C)OC(C)C3)[nH]c2=O)cc1 (centres unmarked)	10.6
O=C(C1CCCN1S(=O)(=O)c1cccc2nsnc12)N1CCN(c2ccccc2)CC1 (centres unmarked)	-1.72
CCOC(=O)c1c(-c2ccc(C)cc2C)csc1NC(=O)CSc1nnnn1C	-3.8
O=C(Nc1cccc(F)c1)Nc1ccccn1	16
CCOc1ccc(CN2CCN(Cc3cccn3-c3cccnc3)CC2CCO)cc1 (centres unmarked)	-86.3
O=C(C[n+]1cccc(C(=O)Nc2ccccc2)c1)c1ccc([N+](=O)[O-])cc1.[Br-]	-61
CCN(C(=O)c1cc2c(=O)n3cccc(C)c3nc2n1CCCOC)C1CCCCC1	4.12
CCOC(=O)c1c(CN(CC)CC)oc2cc(Br)c(O)cc12	-59.5
CCN(CC)CC(=O)Nc1cc(N(C)C)nc2ccccc12.O=C(O)C(=O)O	6.57
COc1ccc(CNS(=O)(=O)c2c(C(=O)N3CCCCCC3)c(C)n(C)c2C)cc1	10.5
CCN(CC)S(=O)(=O)c1ccc(C)c(NC(=O)CNCc2ccccc2OC)c1.O=C(O)C(=O)O	20.9
Cc1ccc(C)c2[nH]c(=O)c(CN(CCN3CCCC3)C(=O)Nc3cccc(Cl)c3)cc12	-35.6
CC(C)c1cc(N=NC(N)=O)cc(C(C)C)c1O	6.77
Cc1cc(C)nc(/N=C(\N)Nc2ccc(-c3ccccc3)cc2)n1	-59.8
O=C(CN1CCN(Cc2ccccc2)CC1)NCc1ccc(Cl)cc1	-13.4
CCN(CC)CCOC(=O)c1cc2cc(COC)ccc2o1.CI	9.98
Clc1ccc2c(c1)C(c1ccccc1Cl)=NCc1nnc(N3CCN(CCSc4ccccc4)CC3)n1-2.O.O=C(O)/C=C/C(=O)O	-10.8
Cc1cc(C(=O)NC2CCCc3c2cnn3-c2ccc(C(C)(C)C)cc2)nn1C (centres unmarked)	16.5
Oc1c(Cl)cc(Cl)cc1C=Nc1ccc2c(c1)OCCO2	16
COC(=O)c1cc2ccsc2n1Cc1ccccc1F	-2.01
O=C(CNC(=O)/C(=C\c1ccc(Br)cc1)NC(=O)c1ccccc1)OCc1ccccc1	-48
COc1cccc(CCN2CCC(CNS(=O)(=O)c3cc(-c4cc(C)no4)ccc3OC)CC2)c1	-66.3
